# Screens: PubChem, several laboratories
# Compounds with a hit are over-represented: about 1.2% of the library has one in this group of screens.
# NCOA3 inh: human NCOA3 inhibition; Q9Y6Q9; HEK293 GAL4-SRC3 luciferase reporter, luminescence; inhibition, % at 3.6 µM; hit rate 0.17% among 360,000;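 active = inhibition above a per-campaign cutoff, the mean of all compounds plus 3 SD, cut at about 60% in these data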;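 also: 0% = DMSO-treated cells and 100% = gossypol-treated cells at 36 µM; higher means less SRC3-driven luciferase light from the GAL4 reporter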
# COUP-TFII inh: blocks human COUP-TFII nuclear receptor; P24468; HEK293T NGFI-A luciferase reporter, luminescence; inhibition, % at 8.6 µM; hit rate 0.7% among 370,000;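 active = inhibition above a per-plate cutoff, mean inhibition of test wells between control levels plus 3 SD, cut at about 38% in these data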;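 also: cells cotransfected with COUP-TFII expression vector driving the NGFI-A reporter; 0% = median of COUP-TF2 test wells and 100% = reporter-only cells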
# Target sequence (P24468 whole entry, looked up): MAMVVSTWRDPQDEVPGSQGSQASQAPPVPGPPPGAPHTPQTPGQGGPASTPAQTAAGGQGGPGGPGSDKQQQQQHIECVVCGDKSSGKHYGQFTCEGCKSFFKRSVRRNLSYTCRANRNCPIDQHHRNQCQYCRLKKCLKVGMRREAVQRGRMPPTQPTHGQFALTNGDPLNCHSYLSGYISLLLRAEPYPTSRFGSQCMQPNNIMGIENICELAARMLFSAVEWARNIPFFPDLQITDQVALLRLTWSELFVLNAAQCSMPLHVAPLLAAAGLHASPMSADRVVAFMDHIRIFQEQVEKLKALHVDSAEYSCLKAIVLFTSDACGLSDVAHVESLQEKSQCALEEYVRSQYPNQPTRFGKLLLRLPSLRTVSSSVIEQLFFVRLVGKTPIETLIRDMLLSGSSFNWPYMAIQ
# NR5A2 inv ag: suppresses constitutive activity of human LRH-1 | O00482 | HEK293T StAR-luciferase reporter, LRH-1 transfected, 24 h | inhibition, % at 3.6 µM | hit rate 0.13% among 360,000 | AID 602396;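 active = inhibition above the mean inhibition of all tested compounds plus 3 SD, cut at about 73% in these data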;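 also: 0% = DMSO wells and 100% = reporter-only cells lacking LRH-1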
# Efflux pump mplx: blocks antifungal efflux pumps in multiplex yeast assay; inhibition, % at 10 µM; hit rate 0.44% among 330,000; S. cerevisiae Candida pump triplex, Nile Red efflux;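 active = plate passing quality check with inhibition over a set limit, or well fluorescence over plate mean plus 4 SD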;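 also: Nile Red retained in pooled yeast measured as flow cytometry median fluorescence; 0% = buffer negative control and 100% = Enniatin B positive control; higher means more Nile Red kept so more efflux inhibition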
# NCOA2 inhibitor: human SRC2 (NCOA2) inhibition; HEK293 GAL4-SRC2 luciferase reporter, luminescence; inhibition, % at 9 µM; hit rate 0.17% among 370,000; AID 651957;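 active = inhibition above the mean inhibition of all tested compounds plus 3 SD, set per campaign, cut at about 52% in these data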;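 also: 0% = DMSO treated cells and 100% = cells given Gossypol at 36 µM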
# SRC1 inh: inhibits human SRC1 coactivator | HEK293 GAL4-SRC1 luciferase reporter, luminescence | hit rate 0.12% among 360,000 | inhibition, % at 3.6 µM;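 active = inhibition above the campaign mean plus 3 SD, with each screening campaign given its own cutoff, cut at about 60% in these data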;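 also: 0% = DMSO treated cells and 100% = gossypol at 36 µM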
# Cmpd fluor yeast: compound fluorescence in yeast efflux pump counter-screen; shares compounds with Efflux pump mplx; S. cerevisiae AD/pABC3, flow cytometry; fluorescence ratio to DMSO, % at 10 µM; hit rate 4% among 1,700; AID 588517;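 active = fluorescence ratio to DMSO above its plate's cutoff, the plate mean ratio plus 5 SD, cut at about 210% in these data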;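 also: unstained yeast with no Nile Red so the signal is compound autofluorescence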
# CaMdr1 efflux inh: blocks the Candida albicans Mdr1 efflux pump in yeast; AID 588518; hit rate 1% among 1,700; inhibition, % at 10 µM; shares compounds with Efflux pump mplx; S. cerevisiae AD/CaMDR1, Nile Red efflux, flow cytometry; in the data active = inhibition above about 26%;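 also: 0% = DMSO vehicle and 100% = reference inhibitor; higher means more Nile Red retained so more efflux inhibition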
# CaCdr2 efflux inh: inhibitors of Candida albicans Cdr2 efflux pump; S. cerevisiae AD/CaCDR2, Nile Red retention, flow cytometry; Nile Red retention ratio vs DMSO, % at 10 µM; shares compounds with Efflux pump mplx; AID 588520; hit rate 4% among 1,700; in the data active = Nile Red retention ratio vs DMSO above about 190%;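 also: higher ratio means more blocking of Cdr2 efflux of the dye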
# Cdr1 pump inh: Candida Cdr1 efflux pump inhibition; inhibition, % at 10 µM; S. cerevisiae AD/CaCDR1, Nile Red efflux, flow cytometry; AID 588522; hit rate 1% among 1,700; shares compounds with Efflux pump mplx;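 active = inhibition above the screen-wide mean plus twice its standard deviation, cut at about 32% in these data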
# Active calls of the source: *; x = no result given; + = active, no number.
SMILES,NCOA3 inh,COUP-TFII inh,NR5A2 inv ag,Efflux pump mplx,NCOA2 inhibitor,SRC1 inh,Cmpd fluor yeast,CaMdr1 efflux inh,CaCdr2 efflux inh,Cdr1 pump inh
Cc1cc(C(=O)NNS(=O)(=O)c2ccc(C(C)(C)C)cc2)nn1C(C)(C)C,9.7,6.8,16.8,0.6*,10.3,4.6,101.1,-0.2,108.3,-0.1
O=C(CCN1C(=O)/C(=C/c2ccc(F)cc2)SC1=S)NCCCn1ccnc1,-43.8,18.5,7.1,2.1*,-0.6,1.5,103.4,-0.7,98.1,0.0
CCC(=O)N(Cc1ccc(C)cc1)Cc1cc2cc3c(cc2[nH]c1=O)OCO3,2.2,24.9,-6.1,10.6*,-2.2,-41.2,104.7,0.0,108.1,0.2
CCOc1ccc(CCNC(=O)COC(=O)c2cc([N+](=O)[O-])ccc2N2CCOCC2)cc1OCC,-3.5,-5.0,43.4,9.2*,7.6,4.8,81.2,0.0,86.9,-0.1
O=C(O)CCC(=O)NNC(=O)CCC1CCCCC1,14.2,1.9,18.4,0.1,-1.0,9.7,x,x,x,x
O=C(O)c1ccccc1C(=O)Nc1ccc(Oc2ccccc2)cc1,21.6,3.1,-13.3,0.0,-11.6,7.9,x,x,x,x
CC(CNC(=O)c1ccc(OC2CCN(Cc3ccccn3)CC2)cc1)c1ccccc1 (centres undefined),-19.3,6.0,-4.0,5.3*,-16.3,-14.8,101.7,-0.3,96.3,0.0
CCn1cc(CNC(=O)c2cccc([N+](=O)[O-])c2)c(C)n1,7.1,-2.2,19.6,11.1*,-12.0,1.1,101.2,-0.1,107.2,-0.1
CCN1C(=O)[C@H]2[C@@H](c3ccc(-c4cc(C(C)=O)cs4)cc3)N3CCC[C@@]3(C(=O)OC)[C@H]2C1=O,-3.9,0.9,-0.3,0.0,7.8,-7.8,x,x,x,x
O=c1cnnc(Nc2cccc(F)c2)[nH]1,6.7,-22.4,-1.9,0.0,7.2,3.4,x,x,x,x
Cc1ccc(/C=N/Nc2cccc(C(=O)O)c2)s1,-116.4,-58.8,-159.7,0.0,-63.8,-152.8,x,x,x,x
CC(Sc1nnnn1C1CC1)C(=O)N1CC(=O)Nc2ccccc21 (centres undefined),1.8,7.4,4.5,0.1,-8.7,-15.1,x,x,x,x
O=C(Oc1c(-c2ccccc2)c(=O)n2c3c(cccc13)CC2)c1ccc(F)cc1,11.1,-3.5,10.5,0.6*,3.3,-1.5,98.6,-0.2,97.2,0.1
O=C(CCC1CCCCC1)NNC(=O)NC12CC3CC(CC(C3)C1)C2,13.9,4.0,3.0,0.7*,-6.3,-4.5,98.2,-0.4,87.3,-0.1
Cn1cc(C=O)c2cc(F)ccc21,16.4,11.7,6.8,0.1,-10.1,5.6,x,x,x,x
CC(C)N(C(=NCc1ccccc1)NC(=O)c1ccccc1)C(C)C,-3.5,3.3,-7.1,0.0,5.9,-1.6,x,x,x,x
Cc1nc2ccccc2n1CCc1nc2c3ccccc3nc(SCC(=O)NCc3ccco3)n2n1,-19.1,13.1,-5.3,1.2*,6.2,-2.0,104.5,-0.3,116.0,0.0
COc1ccccc1NC(=O)CCn1c(=O)c2cccn2c2ccccc21,-12.8,-6.5,-22.2,0.0,1.6,1.5,x,x,x,x
Cc1ccc(S(=O)(=O)N2CCC(C(=O)N[C@@H](C)C(=O)Nc3ccc(F)cc3)CC2)cc1,7.6,4.2,2.2,0.8*,-0.2,9.4,112.2,0.0,118.7,0.1
CCC1(c2ccc(F)cc2)NC(=O)N(CC(=O)NCc2ccc(C)cc2)C1=O (centres undefined),2.9,9.5,2.6,-0.3,-31.0,-21.2,x,x,x,x
O=C(Cn1nc(-c2ccccc2F)ccc1=O)NCc1ccc2c(c1)OCO2,-23.9,-12.2,24.2,0.0,28.4,-44.5,x,x,x,x
COc1cc(/C=C(\C#N)C(=O)Nc2cccc3ncccc23)cc(OC)c1OC,2.6,-11.8,-8.7,3.4*,-3.7,-14.1,98.3,-0.2,118.0,0.0
